# Results as given in PubChem BioAssay (NCI).
# This is part of a sample that, as a whole, favours compounds with a hit. Of some 83,000 tested, about 20% had one in any assay.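 Results are percent growth after 48 hours of single-concentration exposure. 100 means growth as in untreated cells, lower positive values show inhibition; negative values down to -100 show cell death.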 Values without a mark were called inactive. The source made the active and inactive calls. The calls were made as follows: active = growth percent below 10; inactive = the rest.
# Columns and labels:
# Test in all cases: NCI-60 one-dose screen, 48 h (100 = growth as untreated, 0 = no growth, -100 = all killed)
# [1] = tested on: NCI-H23 lung; settings: 10 µM unless noted
# [2] = tested on: NCI-H226 lung; settings: 10 µM unless noted
# [3] = tested on: NCI-H322M lung; settings: 10 µM unless noted
# [4] = tested on: HOP-62 NSCLC; settings: 10 µM unless noted
# [5] = tested on: NCI-H460 lung; settings: 10 µM unless noted
# [6] = tested on: HOP-92 NSCLC; settings: 10 µM
# [7] = tested on: NCI-H522 lung; settings: 10 µM unless noted
# [8] = tested on: A549/ATCC NSCLC; settings: 10 µM unless noted
# [9] = tested on: 786-0 renal; settings: 10 µM unless noted
# [10] = tested on: COLO 205 colon; settings: 10 µM unless noted
# [11] = tested on: DU-145 prostate; settings: 10 µM unless noted
# [12] = tested on: K-562 leukemia; settings: 10 µM unless noted
# [13] = tested on: MALME-3M melanoma; settings: 10 µM unless noted
# [14] = tested on: MDA-MB-231 breast; settings: 10 µM unless noted
# [15] = tested on: RXF 393 renal; settings: 10 µM unless noted
# [16] = tested on: SF-268 CNS; settings: 10 µM unless noted
# [17] = tested on: SF-295 CNS; settings: 10 µM unless noted
# [18] = tested on: SF-539 CNS; settings: 10 µM unless noted
# [19] = tested on: UACC-257 melanoma; settings: 10 µM unless noted
SMILES,growth [1],growth [2],growth [3],growth [4],growth [5],growth [6],growth [7],growth [8],growth [9],growth [10],growth [11],growth [12],growth [13],growth [14],growth [15],growth [16],growth [17],growth [18],growth [19]
CCN(CC)c1cn(-c2ccc(S(N)(=O)=O)cc2)nn1,109%,109%,110%,112%,106%,99%,92.9%,105%,106%,109%,105%,91.6%,103%,102%,114%,101%,101%,99.6%,99.7%
COc1cc(OC)c(/C=C/S(=O)(=O)Cc2ccc(OC)c(NCC(=O)NO)c2)c(OC)c1,15.4%,25.6%,45.6%,20.8%,10.8%,51.8%,3.67% (active),22.3%,28.1%,-67.6% (active),13.8%,11.6%,61.8%,25.4%,-0.671% (active),31.9%,6.88% (active),-5.59% (active),62.4%
O=C(NNc1nc2cc(F)ccc2n2c(CO)ccc12)c1cnccn1,22.8%,16.3%,22.7%,5.67% (active),2.22% (active),11.9%,2.58% (active),13.6%,17.4%,8.65% (active),22.7%,8.85% (active),10.5%,35.9%,–,20.3%,3.48% (active),3.67% (active),-1.53% (active)
O=S(=O)(Oc1ccc(-c2nnc(Nc3ccccc3)s2)cc1)C(F)(F)C(F)(F)C(F)(F)C(F)(F)C(F)(F)C(F)(F)F,100%,99.6%,113%,103%,103%,101%,95.9%,101%,108%,104%,107%,94.4%,108%,86.9%,102%,100%,105%,97.7%,96.8%
CCCCCc1ccc(S(=O)(=O)Nc2cc(-c3csc(NC(=O)CN4CCN(C)CC4)n3)ccc2OC)cc1,49.8%,74.6%,5.27% (active),60.3%,-61.5% (active),22.1%,-51.9% (active),15.1%,-75% (active),-57.6% (active),22.1%,-27.9% (active),-84.6% (active),-38.1% (active),–,-24.5% (active),-68.2% (active),-80.8% (active),-49.2% (active)
O=S(=O)(NCCCNc1nccc(-n2cnc3ccccc32)n1)c1ccc(C(F)(F)F)cc1,91.3%,77.8%,103%,87.1%,89.8%,80.2%,70%,86.3%,91.2%,96.4%,94.5%,67.6%,98.4%,83.1%,105%,86.8%,81.2%,87.9%,97.8%
O=S(=O)(NCCNc1nccc(-n2cnc3ccccc32)n1)c1ccc(Br)cc1,97.3%,76.5%,107%,87.2%,101%,74.2%,87.2%,100%,103%,107%,99.9%,88.4%,103%,88.2%,101%,91.2%,96.5%,96.2%,109%
NS(=O)(=O)c1ccc(-n2cc(CN3CCCCC3)nn2)cc1,107%,98.6%,107%,106%,105%,96.6%,95.8%,105%,109%,119%,108%,94.9%,105%,105%,106%,102%,102%,102%,101%
